Compound activity as filed in PubChem.
mHTT CaM bind: disrupts binding of mutant huntingtin to calmodulin; P42858; AlphaScreen His-mHTT/GST-CaM binding, luminescence; inhibition, % at 15 µM; actives 3.6% (n = 190,000); AID 1671202;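 note: 0% = both proteins with DMSO and 100% = one protein alone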
Pf apPOL inh: Pf-apPOL DNA polymerase inhibition. Recombinant Pf-apPOL, molecular beacon fluorescence, 1.5 h. inhibition, % at 10 µM. actives 0.25% (n = 210,000)
Numbers without * were called inactive; / = no result given; ! = not confirmed by another sample. The list is not random: actives were taken first. Their share in the collection is about 3.6%. Cut-off read from the data, not from the text of the source: active = inhibition above about 50%; inactive = the rest.

SMILES | mHTT CaM bind | Pf apPOL inh
COCCN1C(=O)Cc2ccccc2C1C(=O)NCc1ccc(C)o1 (stereo not drawn) | 12 | -4
Cc1cccc(-n2ccn(CC(=O)NCCc3ccccc3)c(=O)c2=O)c1 | -7 | 10
O=C(CCc1nnc(-c2ccccc2)[nH]c1=O)NC1CC1 | 1 | 1
O=C(Nc1ccc(Br)cc1)c1cccc(S(=O)(=O)N(CCO)CCO)c1 | 6 | 3
COc1ccccc1C(=O)N1CCc2c(c(C(=O)NCc3ccc(F)cc3)nn2C)C1 | 71* | -12
CC(=O)N1CC(C(=O)NCCC(C)C)C(c2ccc(F)cc2)C1 (stereo not drawn) | -4 | -2
Cc1nn(C(=O)c2cccs2)c(C)c1Sc1ccc(Br)cc1 | 4 | -4
O=C(NC1CCCC1)c1ccc2ncc3c(=O)n(-c4ccc(F)cc4)[nH]c3c2c1 | 3 | 0
Cc1ccc(CCNC(=O)c2nnn(-c3cccc(C(F)(F)F)c3)c2N)cc1 | 2 | -1
Cc1cc(C)c(C)c(S(=O)(=O)N2CCC(c3noc(-c4ccccc4)n3)CC2)c1C | -5 | -4
O=[N+]([O-])c1ccc(Cl)c(S(=O)(=O)Nc2ccc3oc4c(c3c2)CCCC4)c1 | 68* | 22
Cc1ccc(NC(=O)N2CCCC(C)(C(=O)NCc3ccccc3C)C2)c(Cl)c1 (stereo not drawn) | 7 | 0
O=C(CSc1nccn1-c1cccc(C(F)(F)F)c1)Nc1nccs1 | 22 | -3
N#Cc1c(NC(=O)/C=C/C(=O)O)sc2c1CCC2 | -1 | /
COc1ccccc1C1=NN(C(=O)CN2CCCCC2)C(c2cccc(F)c2)C1 (stereo not drawn) | 21 | -6
O=C(OCc1cn([C@H]2CN(Cc3cccs3)[C@@H](c3ccc(Cl)cc3)C[C@@H]2O)nn1)c1ccccc1 | 100* | -6
O=C(c1csc(-n2cccc2)n1)N1CCN(c2ccccc2Cl)CC1 | -8 | 0
COc1ccc2nc(C(=O)NCc3ccc(C)cc3)cn2n1 | 1 | -4
COc1ccc(OC)c(CNc2ccc([N+](=O)[O-])cc2C)c1 | 51* | 5
C=C(C)Cn1c(C(=O)NCC2CCCO2)cc2sc(C)cc21 (stereo not drawn) | 8 | -13
COc1ccccc1NC(=O)NCC1CCN(Cc2ccccc2)CC1 | -10 | -4
CN(Cc1ccccc1)Cc1cncc(-c2cc3ccccc3s2)c1 | 80* | -2
COCCn1cc2c3c(cccc31)CN(C(=O)Nc1cc(F)cc(F)c1)CC2 | 2 | 0
O=c1[nH]c(/C=C/c2ccc(Cl)cc2)nc(O)c1[N+](=O)[O-] | 12 | -4
N#CC1=C(N)OC2=C(C(=O)CCC2)C1c1cc2c(cc1[N+](=O)[O-])OCO2 (stereo not drawn) | 90* | 0
SMILES | mHTT CaM bind | Pf apPOL inh
S=c1[nH]nc(-c2ccncc2)n1N=Cc1cccnc1 | / | -7
O=C1NC(/C=C/c2ccccc2)Nc2sc3c(c21)CCCC3 (stereo not drawn) | 66* | -5
CCC(=O)NCc1nc2c(n1CC)CN(C(=O)c1ccccc1C(F)(F)F)CC2 | 5 | -1
CS(=O)(=O)N1N=C(c2c(-c3ccccc3)c3cc(Cl)ccc3[nH]c2=O)CC1c1ccccc1 (stereo not drawn) | 67* | 0
O=C(Nc1ccc(F)cc1F)c1ccc(Br)o1 | -5 | -3
COc1ccc(C2C(=C(O)c3ccc(Cl)cc3)C(=O)C(=O)N2C)cc1 (stereo not drawn) | 5 | -3
CCN(CC)S(=O)(=O)c1ccc(-c2csc(=Nc3ccc(C)cc3)n2C)cc1 | -1 | -9
N#CC1=C(N)Oc2cc(N)ccc2C1c1ccc(Cl)c(Cl)c1 (stereo not drawn) | 75* | -12
COc1ccc(Cl)cc1NC(=O)CSc1cc(-c2nc(C3CC3)no2)ccn1 | -14 | -2
CC(NC(=O)C1CCN(Cc2ccc(Cl)cc2)CC1)c1ccccc1 (stereo not drawn) | 9 | -8
O=C(O)C1Nc2c(Cl)cc(Cl)cc2C2C=CCC12 (stereo not drawn) | 95* | /
O=C(Nc1cccc(Cl)c1)Nc1cccc2cccnc12 | -2 | -5
CC1CCCN(C2CCN(C(=O)c3cccc(Cl)c3)CC2)C1 (stereo not drawn) | 1 | 4
COc1ccccc1NC(=O)c1ccc(N2CCNC(c3ccccc3)C2)nc1 (stereo not drawn) | 32 | 1
O=C(NC(=S)Nc1ccc(I)cc1)c1ccc([N+](=O)[O-])cc1 | / | 2
CC1C[N+](C)(CC(O)COc2ccc(C34CC5CC(CC(C5)C3)C4)cc2)CC(C)O1 (stereo not drawn) | 51* | -2
Cc1cc(N2CCN(C)CC2)nc2ccc(NC(=O)/C=C/c3cccs3)cc12 | 76* | 0
O=c1[nH]c2ccc(Cl)cc2c(-c2ccccc2)c1N1CCOCC1 | / | -18
Cc1ccc(CNC(=O)c2c[nH]n3c(=O)cc(CSc4ccc(Cl)cc4)nc23)cc1 | 65* | 47
O=C(NCc1ccccn1)C(=O)Nc1ccc(F)cc1F | -16 | 2
CC1CCCCN1CC(=O)N1N=C(c2ccc(F)cc2)CC1c1cccn1C (stereo not drawn) | 60* | -2
COc1ccc(C2=NN(C(=O)CN3CCCCC3)C(c3ccc(C)cc3C)C2)cc1 (stereo not drawn) | 100* | -7
Cc1ccc(-c2cc([C@H]3[C@@H]4C=CCC[C@@]4(C)C(=O)N3Cc3ccccc3)ccc2F)cc1 | 18 | -1
O=C(NCc1cccnc1)C1CC(=O)N(C2CC3CCC2C3)C1 (stereo not drawn) | 29 | 0
COc1cc(OC)c(C2C3=C(CC(C)(C)CC3=O)Nc3nc(SC)nn32)cc1OC (stereo not drawn) | -1 | -3
SMILES | mHTT CaM bind | Pf apPOL inh
Cc1cccc(C(=O)Nc2ccc3ncnc(N4CCCCC4)c3c2)c1 | 18 | 1
O=C(NCCN1CCN(c2cccc(C(F)(F)F)c2)CC1)C1(n2cccc2)CCCCC1 | 97* | -5
CCOC(CNC(=O)CC(NS(=O)(=O)c1ccc(C)cc1)c1ccco1)OCC (stereo not drawn) | -10 | -7
COc1ccc(NCC2CCCCC2)cc1 | 73* | 0
Oc1ccccc1C1=NNC(c2ccc(Br)cc2)C1 (stereo not drawn) | 57* | -3
COc1cc(CNc2cccc(F)c2)c([N+](=O)[O-])cc1OC | 61* | -2
CCCN1C(=O)/C(=C\c2nc3ccccc3c(=O)n2-c2ccccc2[N+](=O)[O-])c2ccccc21 | 38 | -16
CC(=O)N1CCC2(CC1)N=C(c1ccc(C)c(C)c1)CC(c1cc(Cl)ccc1O)N2 (stereo not drawn) | 63* | -2
Cc1ccc(C(=O)N2CCC(C(=O)N3CCN(c4ccccc4F)CC3)CC2)cc1 | 6 | 57*
Cc1c(C(=O)Nc2c3c(nn2-c2ccc([N+](=O)[O-])cc2)CSC3)cccc1[N+](=O)[O-] | 3 | -6
CC(C)c1noc(C2CCCN2Cc2ccccn2)n1 (stereo not drawn) | 57* | -5
COc1ccc(C(=O)N2CCC(N3CCCCCC3)CC2)cc1 | -2 | -4
Cc1ccc(NC(=O)Cn2[nH]c3c(cnc4ccc(Cl)cc43)c2=O)cc1 | -7 | -2
COc1cc(Cl)c(C)cc1NC(=O)C1CCCN(C(=O)c2cccc(C)c2)C1 (stereo not drawn) | 29 | -8
Cc1c(-c2ccccc2)c(=O)oc2ccc(OC(=O)c3cccc([N+](=O)[O-])c3)cc12 | 8 | -4
